# Assay outcomes deposited in PubChem by National Center for Advancing Translational Sciences (NCATS).
# Shiga inhibitor: blocks Shiga toxin action in Vero cells. Vero cells, Shiga toxin protein synthesis inhibition reporter. hit rate 9.2% among 290,000. AID 2315. inhibition, % at 38.7 µM; in the data active = inhibition mostly above about 28%, no sharp cut-off; inactive = mostly below about 43%
# CHX counter: affects cycloheximide protein synthesis inhibition readout, counter-screen; hit rate 12% among 300,000; AID 2314; max response, %; cell reporter, cycloheximide protein synthesis inhibition counterscreen; in the data active = max response mostly above about 13%, no sharp cut-off; inactive = mostly below about 14%; note: read at 38.3 µM for the half of the compounds with a filed dose
# LmPK inhibitor: inhibitors of Leishmania mexicana pyruvate kinase. Q27686. purified LmPK, Kinase-Glo ATP luminescence, 1 h. Potency, µM (highest dose often 57.5 µM), usual class: inhibitors. hit rate 0.37% among 290,000
#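 Kinase-Glo luminescence read after 1 h RT reaction of 0.1 nM LmPK with 0.5 mM PEP and 0.1 mM ADP. Activity scaled between uninhibited and enzyme-free controls.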
# TbPYK inhibitor: blocks Trypanosoma brucei pyruvate kinase; Q57TT1; TbPYK enzyme, Kinase-Glo Plus ATP luminescence, 45 min; Potency, µM (top dose mostly 76.8 µM), usual class: inhibitors; hit rate 0.12% among 410,000; AID 624173; note: nearly all actives have a fitted effect of over 50% in size
#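 Readout: single end-point luminescence (Kinase-Glo Plus, 10 min). Reaction conditions were TbPYK/substrate plus 130 uM ADP, 45 min at RT, pH 7.2 TEA buffer. No-enzyme wells served as controls, and data were normalized before concentration-response fitting.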
# RE007 growth inh: less growth of the S. pombe RE007 Vpr strain | S. pombe RE007 Vpr strain, BacTiter-Glo ATP luminescence, 24 h | Potency, µM (series often up to 92.2 µM), hits mostly inhibitors | hit rate 0.21% among 360,000 | AID 651644; active = well fitted falling curve with a large enough effect; inconclusive = small, poorly fitted or top-dose-only effect; inactive = no such curve, though single readings can be large or run the other way; note: nearly all actives have a fitted effect of over 50% in size
#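 Fission yeast RE007 carrying one integrated HIV-1 vpr copy, seeded at OD 0.01 in PMG+AL medium with 23 nL pinned compound. Grown 24 h at 30 degrees; viability read by BacTiter-Glo luminescence after 5 min.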
# Giardia FBPA inh: inhibitors of Giardia lamblia fructose-1,6-bisphosphate aldolase; A8B2U2; purified Giardia FBPA; Potency, µM (highest dose often 59.6 µM), actives largely listed as inhibitors; hit rate 0.71% among 290,000; note: nearly all actives have a fitted effect of over 55% in size
# Target sequence (A8B2U2 whole entry, looked up): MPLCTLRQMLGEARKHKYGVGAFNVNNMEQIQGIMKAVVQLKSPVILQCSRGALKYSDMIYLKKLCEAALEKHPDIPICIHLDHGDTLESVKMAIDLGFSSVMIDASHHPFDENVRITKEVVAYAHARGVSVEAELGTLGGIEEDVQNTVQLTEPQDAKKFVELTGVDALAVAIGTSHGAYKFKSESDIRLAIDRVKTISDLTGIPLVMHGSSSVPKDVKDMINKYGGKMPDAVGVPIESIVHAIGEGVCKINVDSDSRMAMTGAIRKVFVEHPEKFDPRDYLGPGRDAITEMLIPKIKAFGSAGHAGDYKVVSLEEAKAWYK
#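 40 nM FBPA preincubated 10 min at RT with compound (up to 57.5 uM final), then substrate plus GAPDH/TPI/NAD/arsenate coupling and diaphorase/resazurin added. Fluorescence read after 20 min at RT, 525/598 nm.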
# A number is an active result; . = inactive; ? = inconclusive; / = not tested or not shown; + = active, no number; [ ] = another dose, or the depositor's remark. Many of the other results were omitted from the sample, so hits are more common in it than they were. Unless noted, calls come from the whole dose curve; as a rule, active = well fitted curve in the direction sought with a large enough effect; inconclusive = small, poorly fitted or top-dose-only effect, or another doubt; inactive = no such curve, though single readings can be large; an effect the other way counts as inactive or inconclusive.
SMILES,Shiga inhibitor,CHX counter,LmPK inhibitor,TbPYK inhibitor,RE007 growth inh,Giardia FBPA inh
CCCCCOCC1CC(C/C(C)=N/Nc2nc(-c3ccccc3)cs2)C(=O)O1 (configuration not stated),69,27,.,.,.,.
OC[C@@H]1CN(Cc2ccc(Cl)cc2)C[C@H](n2cnc3c(NC4CC4)ncnc32)O1,/,/,/,.,.,/
CCCCCCn1cc(CN2CC(N3CCN(Cc4ccccc4F)CC3)CS2(=O)=O)nn1 (configuration not stated),/,/,/,.,.,/
CCCN(C(=O)c1c(C)oc2ncnc(N3CCOCC3)c12)c1ccc(Cl)c(Cl)c1,/,/,/,.,/,/
CSc1ncccc1C(=O)Nc1nc2ccc(Oc3ccccc3)cc2s1,55.6,15.1,.,.,.,.
Cc1ccc2nc(NC(=O)C3CCCN(S(=O)(=O)c4cccc5nsnc45)C3)sc2c1 (configuration not stated),.,25,.,.,.,.
C/C(=N\Nc1cccc2cccnc12)c1ccc[nH]1,74.7,40.2,.,.,.,.
CC(=O)c1cccc(NC(=O)CSc2nnc3ccc(-c4ccc(Cl)cc4)nn23)c1,/,/,/,.,/,/
Cc1ccc(S(=O)(=O)C(NC(=O)c2ccccc2)=C(Cl)Cl)cc1,/,/,/,.,.,/
CN1CCc2cc(O)cc3c2C1Cc1ccc(O)c(O)c1-3 (configuration not stated),/,/,/,/,/,14.1µM
Cc1ccc2onc(CNC(=O)NCc3ccc(Cl)cc3)c2c1,/,/,/,.,/,/
O=C(NCc1cccs1)c1ccc(N2CCCC2=O)cc1,53,36,.,.,.,.
Nc1c(C(=O)Nc2ccccc2)sc2nc(-c3cccnc3)ccc12,70,49,.,/,/,?
CCC(=O)Nc1cccc(-c2ccc(N3CCN(C)CC3)nn2)c1,73.7,15.9,.,.,.,.
COc1ccc(N2CC(NC(=O)C3CC3)CC2=O)cc1 (configuration not stated),/,/,/,.,/,/
O=C(NCCc1ccccc1F)c1cccc2cccnc12,82,52,.,.,.,.
O=C(C/C=N/OCc1ccc(Cl)cc1Cl)c1ccc(Cl)cc1,.,.,.,.,.,.
O=C(O)c1cc(-c2ccc(Cl)cc2)n[nH]1,.,.,.,.,.,.
COc1cccc(CN(CCC(C)C)S(=O)(=O)c2cc(Br)ccc2Br)c1,/,/,/,.,.,/
O=C(COc1ccccc1Cl)NC1CC1,92.2,.,.,.,.,/
CCOc1ccc(N2C=Nc3ccc(OCC)cc3C2)cc1,48,14,.,.,.,.
Cc1c(Cl)cccc1NC(=O)c1ccc2c(c1)nnn2C1CCCC1,/,/,/,.,/,/
CCc1ccc2c(CN3CCC(C(=O)OC)CC3)cc(=O)oc2c1,.,16,.,.,.,.
O=S(=O)(Nc1ccc(-c2ccc(N3CCCC3)nn2)cc1)c1ccccc1Cl,/,/,/,.,/,/
CC1=NN(c2ccccc2)C(=O)C1C(=O)C(=O)Nc1ccc(F)cc1 (configuration not stated),79,30,.,.,.,.
SMILES,Shiga inhibitor,CHX counter,LmPK inhibitor,TbPYK inhibitor,RE007 growth inh,Giardia FBPA inh
CCCCN=C1NN=C(c2ccc(C)c(C)c2)CS1,87.3,44.3,.,.,.,.
CC(C)OCCCNC1=C(Cl)C(=O)c2ccccc2C1=O,66,49,.,.,?,.
COc1ccc(CCC(=O)Nc2ncc(C)s2)cc1,35,17,.,.,.,.
CCCOCc1ccc(O)c2ncccc12,.,.,.,.,40µM,?
CCC(=O)Nc1ccc2nc(C3CC3)n(Cc3ccc(C(C)(C)C)cc3)c(=O)c2c1,90.1,57.3,.,.,.,.
COc1ccc(NC(=O)/C(C#N)=C/c2ccc(-c3ccccc3C(=O)O)o2)cc1,.,.,.,.,.,.
CCn1ccc(C(=O)Nc2ccc3c(c2)CCC3)n1,113,.,.,.,.,/
CCn1c(SCC(=O)Nc2ccc(C)cc2Br)nnc1-c1nonc1NC(C)=O,/,/,/,.,/,/
COc1ccccc1-c1nnc(SCC(=O)N2CCOCC2)o1,.,.,.,.,.,.
Cc1[nH]n(-c2ccccc2)c(=O)c1C(c1ccccc1[N+](=O)[O-])C(C#N)C#N (configuration not stated),.,.,.,.,.,.
CC(C)C[C@H]1CN(CCCC[C@@H]2CNC(=O)C(=O)N2CC2CCCCC2)C(=O)C(=O)N1CCc1ccc(O)cc1,/,/,/,.,.,/
O=S(=O)(c1ccc(Br)cc1Cl)N1CCN(CCO)CC1,.,.,.,.,.,.
O=C(Nc1ccccc1)c1ccc(S(=O)(=O)NCc2ccco2)cc1,.,.,.,.,.,.
O=C(NC1CCCC1)c1cnn(-c2ccc(F)cc2F)c1C1CCNCC1,/,/,/,.,/,/
COc1ccc(NC(=O)c2ccc(C)cc2)c(OC)c1,96.3,50.4,.,.,.,.
COc1ccc(N2C(=O)c3ccccc3NC(=O)C2C(=O)NCC(C)C)cc1 (configuration not stated),/,/,/,/,.,/
CCOc1ccc(-c2noc(CCC(=O)NCCc3ccccc3)n2)cc1OC,.,.,.,.,.,.
O=C(Cn1cnc2ccccc2c1=O)N1CCN(c2ccccc2)CC1,.,.,.,.,.,.
COC1=C(Nc2ccccc2)C(=O)c2ccccc2C1=O,23.0,18.6,.,.,?,?
COc1cc(NC(=O)c2c(-c3ccc(C)cc3)nnc3ccccc23)cc(OC)c1OC,/,/,/,.[15.4 µM],/,/
CCOc1cc(-c2nc3ccccc3s2)ccc1O,64.7,55.5,.,.,.,.
COc1cc(OC)cc(C(=O)NCC(=O)OCC(=O)c2cc(C)n(Cc3ccco3)c2C)c1,.,.,.,.,.,.
C=CCN1C(=O)NC(=O)/C(=C/C=C/c2ccccc2)C1=O,.,.,.,.,.,.
O=C(Nc1nc2ccc(F)cc2s1)C1CCN(S(=O)(=O)c2cc([N+](=O)[O-])ccc2Cl)CC1,52,34,.,.,.,.
COc1ccc(NC(=O)c2cccc(NC(=O)c3ccccc3)c2)cc1,.,18,.,.,.,.
SMILES,Shiga inhibitor,CHX counter,LmPK inhibitor,TbPYK inhibitor,RE007 growth inh,Giardia FBPA inh
S=C(NC1CCCCC1)N1CCc2ccccc2C1,+,38,.,.,?,.
CCSC1(SCC)N=C(N)C2(C#N)C(c3ccc(F)cc3)C12C#N (configuration not stated),.,.,.,.,4.5µM,.
CC(NC(=O)/C(=C/c1ccc2c(c1)OCO2)NC(=O)c1cccc([N+](=O)[O-])c1)C(=O)O (configuration not stated),.,.,.,.,.,.
Cc1ccc(N2CS(=O)(=O)/C(=C/N(C)C)C2=O)cc1,77.3,37.8,.,.,.,.
N#CCCN(C(=O)COC(=O)c1ccc(Cl)nc1)c1ccc2c(c1)OCCO2,/,/,/,.,.,/
CCCS(=O)(=O)NC(=O)C1(C)CCN(C(=O)c2ccc(C(F)(F)F)nc2C)C1 (configuration not stated),/,/,/,.,.,/
O=C(NCCc1ccncc1)Nc1ccc(F)cc1,.,.,.,.,.,.
O=C(Nc1cccnc1)c1cc(-c2ccc(Cl)c(Cl)c2)on1,47,21,.,.,.,.
Cc1cc(C(=O)N/N=C/c2cccc(OC(=O)c3cccc(Br)c3)c2)n[nH]1,23.1,.,.,.,.,/
COc1ccc(NC(=O)c2cnn(-c3ccccc3)c2C)cc1,/,36,.,.,.,.
